Experimental data published in PubChem BioAssay AID624170 (National Center for Advancing Translational Sciences (NCATS), 2012).
Out of some 410,000 compounds screened, about 850 (0.21%) were called active. Not shown: some 2% with an inconclusive outcome. The full list was thinned out, with actives kept by preference. Unmarked numbers belong to inactive results. The call rests on the fitted dose curve; in most records, active means well fitted inhibition curve with a large enough effect; inconclusive means small, poorly fitted or top-dose-only effect, or another doubt; inactive means no such curve, though single readings can be large or run the other way. Square brackets hold non-standard residues; d marks the D form. Side chains are listed from the residue outwards. Peptide text beside a SMILES is read from it. * marks the point of attachment. X1 = CCC(C)C(N)C1=NC(C(=O)*)CS1; Orn = NCCC[CH](N)C(=O)O

Biological target: Glutaminase kidney isoform, mitochondrial (Homo sapiens) (UniProt O94925)
Sequence (O94925 whole entry, looked up, canonical isoform): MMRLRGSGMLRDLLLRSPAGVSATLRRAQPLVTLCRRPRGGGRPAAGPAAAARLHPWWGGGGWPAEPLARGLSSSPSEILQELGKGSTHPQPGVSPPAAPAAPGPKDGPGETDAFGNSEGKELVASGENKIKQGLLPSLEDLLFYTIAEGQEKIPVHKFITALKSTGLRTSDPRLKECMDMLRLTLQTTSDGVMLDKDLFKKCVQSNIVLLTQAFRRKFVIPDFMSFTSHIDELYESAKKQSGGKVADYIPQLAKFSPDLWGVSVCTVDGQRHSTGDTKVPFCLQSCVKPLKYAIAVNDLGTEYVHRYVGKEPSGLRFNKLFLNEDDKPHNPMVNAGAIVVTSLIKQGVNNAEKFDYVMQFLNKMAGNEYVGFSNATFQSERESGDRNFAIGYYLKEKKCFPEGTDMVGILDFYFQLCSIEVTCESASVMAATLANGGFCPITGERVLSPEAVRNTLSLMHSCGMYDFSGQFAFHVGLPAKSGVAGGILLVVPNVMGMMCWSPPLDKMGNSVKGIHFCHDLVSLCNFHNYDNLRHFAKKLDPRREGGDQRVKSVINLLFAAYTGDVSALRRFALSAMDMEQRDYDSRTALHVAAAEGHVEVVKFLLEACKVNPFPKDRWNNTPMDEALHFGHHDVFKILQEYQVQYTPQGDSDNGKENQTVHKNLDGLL
Test: qHTS for Inhibitors of Glutaminase (GLS)
Details: GLS enzymatic activity, qHTS titration; series mostly up to 45.5 µM; activity change, negative = inhibition: at the top concentration
Description: Glutaminase (GLS) catalyzes the hydrolysis of glutamine into glutamate and ammonia. It plays a critical role in glutaminolysis, which is an important energy source for proliferating cells. It was shown that c-Myc, an oncogenic transcription factor known to regulate microRNAs and to stimulate cell proliferation, increases glutamine metabolism by stimulating the expression of GLS via direct suppression of miR23a and miR23b.
GLS is also thought to play a pathogenic role on HAD using a human HIV-1 infected macrophage system. […] GLS inhibition limits glutamate release and provides neuroprotection against HIV-1 infected macrophages.
The overall goal of this project is to identify small molecule inhibitors of GLS through quantitative high throughput screening (qHTS) of the MLSMR. A validated potent and selective inhibitor can be used as a tool molecule to further study the pharmacology of its target as well as explore its potential therapeutic application in cancer and inflammatory neurological disorders, such as HIV1-associated dementia (HAD) and multiple sclerosis.
NIH Chemical Genomics Center [NCGC]
NIH Molecular Libraries Probe Centers Network [MLPCN]
Assay Submitter (PI): Barbara S. Slusher, Johns Hopkins University
Three 3 uL of hKGA is dispensed into black well 1536-well plates in 45 mM KH2PO4 (pH 8.2), 0.02% Tween-20. Then 23 nL of compounds are added through pin tool transfer. To this, 1 uL of 1mM L-Glutamine and 1 uL of a solution of L-Glutamateoxidase, HRP, Amplex red are added. Plate is centrifuged for 25 sec before an initial fluorescence read is obtained on the ViewLux, after 30 min of RT incubation, the final read is taken on the ViewLux.
On the % scale 0 is the no-effect control and ±100 the full control effect; potency means the concentration at half of the fitted maximal effect.

| Compound | activity change, negative = inhibition | Potency |
| --- | --- | --- |
| COc1cc([C@H](Cc2ccccc2)NC(C)=O)oc(=O)c1 |  | 17.8 µM (active) |
| O=C1c2c(O)cccc2[C@@H]([C@@H]2O[C@H](CO)[C@@H](O)[C@H](O)[C@H]2O)c2cc(CO)cc(O)c21 | -1.67% |  |
| Cc1ccc(NC(=O)c2cc(S(=O)(=O)NCCC3=CCCCC3)ccc2F)cc1C | -13% |  |
| Cc1ccc(NC(=O)Cn2sc3ccccc3c2=O)cc1 |  | 7.08 µM (active) |
| NC(=O)[C@H]1CC2(CC(c3cccc(NC(=O)[C@H]4CCC(=O)N4)c3)=NO2)CN1C(=O)c1ccccc1C(=O)c1ccccc1 (some centres not stated) | 7.06% |  |
| O=S(=O)(N1CCCCC1)N1CCNCC1 |  | 15.8 µM (active) |
| Cc1ccnc(-n2sc3ccccc3c2=O)n1 |  | 10 µM (active) |
| CCC(CCC(C)C1CCC2C3CC=C4CC(O)CC[C@@]4(C)C3CC[C@@]12C)C(C)C (some centres not stated) | 0.242% |  |
| CC1(C)OC[C@@H](COC(=O)CCc2ccc(OC[C@@H](O)CNCCNC(=O)N3CCOCC3)cc2)O1 |  | inactive |
| Cc1c(CCC(=O)O)c(=O)oc2cc3occ(-c4ccccc4)c3cc12 |  | 11.2 µM (active) |
| CCCC(=O)O[C@]1(C(=O)COC(=O)CC)CC[C@@H]2[C@@H]3CCC4=CC(=O)CC[C@]4(C)[C@H]3[C@@H](O)C[C@@]21C | -15.3% |  |
| NC(=O)C(=O)N/N=C/c1ccc([N+](=O)[O-])o1 | -7.32% |  |
| COC(=O)Cc1ccc(OCC(=O)NC2CCCC2)cc1 | 5.37% |  |
| CCC(C)[C@@H](N)C(=O)O (some centres not stated) | 4.95% |  |
| CN(C)CCCSc1ccccc1NC(=O)/C=C/c1ccccc1 | 14.7% |  |
| CCC(C)Nc1oc(-c2ccc(COc3ccc(Cl)cc3)o2)nc1C#N (configuration not stated) | 11.6% |  |
| Cc1cc(C)c2sc(NC(=O)c3ccc(S(=O)(=O)N4CCCC4)cc3)nc2c1 | 3.27% |  |
| Cc1ccc(CSc2nc3ccsc3c(=O)n2CCC(C)C)cc1 | 6.64% |  |
| Cc1ccccc1C(=O)N(Cc1ccc(N(C)C)cc1)CC1CCCO1 (configuration not stated) | 16.2% |  |

| Compound | activity change, negative = inhibition | Potency |
| --- | --- | --- |
| O=C(O)CC(Cc1ccccc1)C(=O)Nc1ccc([N+](=O)[O-])cc1 (configuration not stated) | 1.28% |  |
| COc1ccc(-n2c(SCC(=O)Nc3ccc(Cl)c(C)c3)nc3n[nH]c(C)c3c2=N)cc1 | -1.2% |  |
| Cc1c(Cl)cccc1NC(=O)C1CCCN(c2ncnc3onc(C)c23)C1 (configuration not stated) | -6.23% |  |
| NNc1nnc(NN)c2ccccc12 | 18.4% |  |
| Cc1cn([C@H]2CC(F)[C@@H](CO)O2)c(=O)[nH]c1=O (some centres not stated) | 1.43% |  |
| CCC(=O)Nc1cccc(C2=NOC3(C2)C[C@@H](C(N)=O)N(C(=O)c2cc([N+](=O)[O-])cc([N+](=O)[O-])c2C)C3)c1 (some centres not stated) | -2.13% |  |
| O=C(Nc1ccccc1)c1nnsc1S(=O)(=O)c1ccc(Cl)cc1 |  | 14.1 µM (active) |
| CCOc1cc2[nH]c(=S)n(Cc3ccc(C(=O)N4CCN(C)CC4)cc3)c(=O)c2cc1OCC | 4.65% |  |
| CC1(C)O[C@@H]2C[C@@H]3[C@H]4C[C@@H](F)C5=CC(=O)C=C[C@]5(C)[C@@]4(F)[C@@H](O)C[C@]3(C)[C@]2(C(=O)CO)O1 | -9.75% |  |
| CCOC(=O)c1ccc(NC(=O)C2CCN(S(=O)(=O)c3ccc4c(c3)CCCC(=O)N4)CC2)cc1 | -4.81% |  |
| CO[C@H]1C[C@@H](O[C@@H]2[C@@H](C)O[C@@H](O[C@@H]3/C(C)=C/CC4C[C@@H](C[C@]5(C=C[C@@H](C)[C@H](C6CCCCC6)O5)O4)OC(=O)[C@@H]4C=C(C)[C@@H](O)[C@H]5OC/C(=C\C=C\[C@@H]3C)[C@]54O)C[C@H]2OC)O[C@@H](C)[C@@H]1O | -20% |  |
| Cc1c(Cl)cccc1NC(=O)C1CCCN(C(=O)c2cnn(-c3ccccc3)c2-n2cccc2)C1 (configuration not stated) | 17.7% |  |
| CCC1CCCCN1C(=O)CSc1nc2c(c(=O)n(C)c(=O)n2C)n1C (configuration not stated) | 1.32% |  |
| O=C(O)/C=C/C(=O)NNc1ccc([N+](=O)[O-])cc1 |  | 11.2 µM (active) |
| CCC[C@H]1C(=O)N2C(N(C)C)=Nc3ccc(C)cc3N2C1=O | -12.6% [at 20 µM] |  |
| CCC(C)C(N)C1=NC(C(=O)NC(CC(C)C)C(=O)NC(CCC(=O)O)C(=O)NC(C(=O)NCCCCC2NC(=O)C(CC(N)=O)NC(=O)C(CC(=O)O)NC(=O)C(Cc3cnc[nH]3)NC(=O)C(Cc3ccccc3)NC(=O)C(C(C)CC)NC(=O)C(CCCN)NC2=O)C(C)CC)CS1 (stereo not drawn) (cyclo(DNK([Ile-Glu-Leu-X1])[Orn]IFH); configuration not given here) | 5.57% |  |
| CCCCC(=O)OCC(=O)[C@H]1[C@H](C)C[C@@H]2[C@@H]3C[C@@H](F)C4=CC(=O)C=C[C@]4(C)[C@@]3(F)[C@@H](O)C[C@@]21C | -8.67% |  |
| CC(=O)c1ccc(NC(=O)COc2ccccc2-c2nc(-c3ccccc3)no2)cc1 | 1.67% |  |
| Cn1cnc2c1c(=O)n(Cc1c(Cl)cccc1Cl)c(=O)n2C |  | 20 µM (active) |

| Compound | activity change, negative = inhibition | Potency |
| --- | --- | --- |
| O=C(Nc1cccc(C(F)(F)F)c1)c1cc(Br)cc(Br)c1O | 5.07% |  |
| COc1ccc(-c2ccc(=O)n(CC(=O)Nc3ccc(Br)cc3F)n2)cc1 | -2.19% |  |
| O=C(OCc1ccccc1)c1ccc(O)cc1 | 16.9% |  |
| Cc1nnc(C(=O)NC(C)(C)c2nc(C(=O)NCc3ccc(F)cc3)c(O)c(=O)n2C)o1 | 5.68% |  |
| Cc1cc(NC(=O)c2cccc(Cl)c2)ccc1-c1cc2ccccc2oc1=O | -8.99% |  |
| CCOc1cccc2c1N[C@@H](c1ccc(C(=O)O)cc1)[C@H]1CC=C[C@@H]21 |  | 3.98 µM (active) |
| COc1nc(NC2CCCCC2)nc(N2CCCCCC2)n1 | -4.19% |  |
| COc1cc2c(cc1OC)[C@@H](Cc1cc(OC)c(OC)c(OC)c1)[N+](C)(CCCOC(=O)CC/C=C/CCC(=O)OCCC[N+]1(C)CCc3cc(OC)c(OC)cc3[C@H]1Cc1cc(OC)c(OC)c(OC)c1)CC2 (some centres not stated) | 0.105% |  |
| COc1ccc(Cl)cc1S(=O)(=O)Nc1cccc(C(=O)O)c1 | 13.6% |  |
| COc1ccc(C2=NOC3(CC(=O)N(c4ccc(Cl)cc4)C3=O)C2)c(OC)c1 (configuration not stated) | 0.557% |  |
| Cc1cccc(C)c1N1CCN(S(=O)(=O)N2CCCCC2)CC1 | -2.26% |  |
| COc1ccc(NC(=O)c2sc3nc[nH]c(=O)c3c2C)cc1 | -11% |  |
| C/C=C/C=N/NC(=O)c1ccncc1 | -0.188% |  |
| Cc1ccc(S(=O)(=O)n2nc(C)c(S(=O)(=O)N3CCCCCC3)c2C)cc1 | 4.66% |  |
| O=C(CCSCc1ccccc1F)N1CCN(c2ccc(Cl)cc2)CC1 | 0.607% |  |
| COc1ccc(N2CCN(c3cc(C)nc4nncn34)CC2)cc1 | 54.9% |  |
| CC(C)(C)C(=O)NCCCNc1ccc([N+](=O)[O-])cc1 | -9.97% |  |
| CCCC[C@H]1C(=O)N(c2ccccc2)N(c2ccc(O)cc2)C1=O | -6.67% [at 20 µM] |  |
| CCC(C)C1OC2(C=CC1C)CC1CC(C/C=C(/C)C(OC3CC(OC)C(OC4CC(OC)C(NC(C)=O)C(C)O4)C(C)O3)C(C)/C=C\C=C3\COC4C(O)C(C)=CC(C(=O)O1)C34O)O2 (configuration not stated) | -26.7% |  |
